The values that follow come from PubChem BioAssay (NCI).

Several values for one entry are separate records, joined by “and”; a condition that tells them apart may be missing. Equal values may be shown once. This is part of a sample that, as a whole, favours compounds with a hit. Of some 83,000 tested, about 20% had one in any assay.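 Interpretation: 100, growth as untreated; towards 0, rising growth inhibition; 0, no net growth; 0 to -100, cell death. Compounds scoring below 10 were considered active.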 Activity calls are given as the source filed them.

Common to all, as to assay: NCI-60 one-dose screen, 48 h (100 = growth as untreated, 0 = no growth, -100 = all killed)
The test system of experiment [1] is SR leukemia. The settings on record: 10 µM unless noted.
The subject of experiment [2] is RPMI-8226 leukemia.
The test system of experiment [3] is OVCAR-8 ovarian.
Experiment [4] concerns OVCAR-5 ovarian.
Experiment [5] relates to OVCAR-4 ovarian. The settings on record: 10 µM unless noted.
For experiment [6], the system named is SK-OV-3 ovarian.
For experiment [7], the system named is IGROV1 ovarian. As to conditions: 10 µM unless noted.
Experiment [8] deals with OVCAR-3 ovarian.
Experiment [9] has as its system HS 578T breast. The settings on record: 10 µM unless noted.
Experiment [10] concerns NCI/ADR-RES ovarian.
Experiment [11] concerns T-47D breast.
For experiment [12], the system named is BT-549 breast. As to conditions: 10 µM unless noted.
Experiment [13] relates to MDA-MB-435 melanoma. As to conditions: 10 µM unless noted.
The test system of experiment [14] is SW-620 colon.
For experiment [15], the system named is MCF7 breast.
In experiment [16] the test system is HCT-116 colon.
In experiment [17] the test system is HCC-2998 colon.
Experiment [18] deals with KM12 colon.

As for `Cc1nnc(NC/C=C/c2ccccc2)s1`, the growth in [1] was 113% (inactive); in experiment [2] (10 µM unless noted), 102% (inactive) and 118% (inactive); in experiment [3] (10 µM unless noted), 102% (inactive); in [4] (10 µM unless noted) it was 112% (inactive); in [5] it was 102% (inactive) and 111% (inactive); in [6] (10 µM unless noted) it was 98.4% (inactive) and 118% (inactive). Moreover, the growth in [7] is 112% (inactive) and 114% (inactive); in experiment [8] (10 µM unless noted), 99.7% (inactive); in experiment [9], 122% (inactive) and 105% (inactive); in experiment [10] (10 µM unless noted), 103% (inactive) and 102% (inactive); in [11] (10 µM unless noted), 91.6% (inactive) and 101% (inactive); in [12] it was 97.6% (inactive) and 113% (inactive). Moreover, the growth in experiment [13] was 110% (inactive) and 108% (inactive); in experiment [14] (10 µM unless noted), 113% (inactive) and 105% (inactive); in [15] (10 µM unless noted) it was 98.8% (inactive) and 96.2% (inactive); in [16] (10 µM unless noted), 105% (inactive) and 100% (inactive); in [17] (10 µM unless noted), 127% (inactive) and 102% (inactive); in experiment [18] (10 µM unless noted) it was 94.4% (inactive).
With `CCc1ccccc1-n1c(N)c(C#N)c(-c2ccc(OC)c(OC)c2)c(C#N)c1=O`, the growth in experiment [1] was 83% [100 µM] (inactive); in experiment [2] (10 µM) it was 112% (inactive); in experiment [2] (100 µM) it was 87.7% (inactive); in experiment [3] (10 µM), 109% (inactive); in [3] (100 µM) it was -24.4% (active); in experiment [4] (10 µM) it was 107% (inactive). Further, the growth was 48.6% (inactive) in experiment [4] (100 µM); 111% (inactive) in experiment [6] (10 µM); -20.7% (active) in [6] (100 µM); 113% (inactive) in [8] (10 µM); 13.4% (inactive) in experiment [8] (100 µM); 111% (inactive) in experiment [10] (10 µM). Besides, the growth is 22.1% (inactive) in experiment [10] (100 µM); 102% (inactive) in experiment [11] (10 µM); 3.67% (active) in [11] (100 µM); 116% (inactive) in experiment [14] (10 µM); 86.4% (inactive) in experiment [14] (100 µM); 115% (inactive) in experiment [15] (10 µM). For the same compound, the growth in experiment [15] (100 µM) is 10.4% (inactive); in [16] (10 µM), 110% (inactive); in experiment [16] (100 µM) it was 27.8% (inactive); in [17] (10 µM), 122% (inactive); in experiment [17] (100 µM) it was 79.6% (inactive); in experiment [18] (10 µM), 99.3% (inactive). Further, in experiment [18] (100 µM), the growth is 45.6% (inactive).
As for `CCC(C)C1(C2CCCC2)NC(=O)NC1=O` (centres undefined), the growth in experiment [1] was 92% (inactive); in [2] (10 µM unless noted), 93.9% (inactive) and 106% (inactive); in [3] (10 µM unless noted) it was 108% (inactive) and 99.9% (inactive); in experiment [4] (10 µM unless noted), 111% (inactive) and 105% (inactive); in [5] it was 102% (inactive); in [6] (10 µM unless noted) it was 99.7% (inactive) and 109% (inactive). Besides, the growth in experiment [7] is 117% (inactive) and 119% (inactive); in experiment [8] (10 µM unless noted) it was 106% (inactive) and 115% (inactive); in experiment [9], 107% (inactive) and 103% (inactive); in experiment [10] (10 µM unless noted), 109% (inactive) and 104% (inactive); in experiment [11] (10 µM unless noted) it was 97.1% (inactive) and 98.3% (inactive); in experiment [12], 107% (inactive). For the same compound, the growth in [13] was 121% (inactive) and 102% (inactive); in experiment [14] (10 µM unless noted), 112% (inactive) and 98.9% (inactive); in experiment [15] (10 µM unless noted), 99.3% (inactive) and 97.3% (inactive); in [16] (10 µM unless noted) it was 100% (inactive) and 112% (inactive); in experiment [17] (10 µM unless noted) it was 103% (inactive) and 102% (inactive); in experiment [18] (10 µM unless noted) it was 106% (inactive) and 111% (inactive).
With `CC1=C[C@H]2c3c(c(O)c(O)c4oc5cc(O)cc(O)c5c(=O)c34)[C@H](c3cc(O)c(O)c4oc5cc(O)cc(O)c5c(=O)c34)[C@H]2C(C)(C)C1`, the growth in [1] is 1.73% (active) and 3.96% (active); in experiment [2] (10 µM unless noted) it was 4.38% (active) and -30.3% (active); in experiment [3] (10 µM unless noted) it was 4.35% (active) and 4.94% (active); in experiment [4] (10 µM unless noted) it was 11% (inactive) and 12.4% (inactive); in [5], 20.7% (inactive) and 7.19% (active); in experiment [6] (10 µM unless noted), -1.03% (active). Also, the growth is 14.1% (inactive) and -13.1% (active) in experiment [7]; -5.67% (active) and -43.9% (active) in experiment [8] (10 µM unless noted); 3.36% (active) and -17.1% (active) in [9]; 55.8% (inactive) and 23.7% (inactive) in experiment [10] (10 µM unless noted); -1.57% (active) in [11] (10 µM unless noted); 7.04% (active) and -11.3% (active) in experiment [12]. The growth in experiment [13] was -69.8% (active) and -76.7% (active); in experiment [14] (10 µM unless noted), -37.8% (active) and -80.9% (active); in [15] (10 µM unless noted), -19.7% (active) and -76.5% (active); in experiment [16] (10 µM unless noted), -61.9% (active) and -52.5% (active); in experiment [17] (10 µM unless noted), 14.3% (inactive) and -61% (active); in experiment [18] (10 µM unless noted), -27% (active) and -71.5% (active).
